From publication PMC5540273 (PLoS ONE, 2017)

Tests used:
Conditions in all cases: concentration: 1 μM, replicates: in singlicate; n = 1
TNNI3K = tested on: TNNI3K
TRKA = tested on: T1, TRKA
T1 construct: gene NTRK1

TRKB = tested on: TRKB
TRKC = tested on: T2, TRKC
T2 construct: gene NTRK3

TRPM6 = tested on: TRPM6
TSSK1B = tested on: TSSK1B
TSSK3 = tested on: TSSK3
TTK = tested on: TTK
TXK = tested on: TXK
[1] = tested on: TYK2(JH1domain-catalytic)
[2] = tested on: TYK2(JH2domain-pseudokinase)
TYRO3 = tested on: TYRO3
ULK1 = tested on: ULK1
ULK2 = tested on: ULK2
ULK3 = tested on: ULK3
VEGFR2 = tested on: T3, VEGFR2
T3 construct: gene KDR

VPS34 = tested on: T4, VPS34
T4 construct: gene PIK3C3

VRK2 = tested on: VRK2
WEE1 = tested on: WEE1
WEE2 = tested on: WEE2
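Also: KINOMEscan kinase panel screen.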

SMILES	%Inh (TNNI3K)	%Inh (TRKA)	%Inh (TRKB)	%Inh (TRKC)	%Inh (TRPM6)	%Inh (TSSK1B)	%Inh (TSSK3)	%Inh (TTK)	%Inh (TXK)	%Inh [1]	%Inh [2]	%Inh (TYRO3)	%Inh (ULK1)	%Inh (ULK2)	%Inh (ULK3)	%Inh (VEGFR2)	%Inh (VPS34)	%Inh (VRK2)	%Inh (WEE1)	%Inh (WEE2)
O=C(O)C(F)(F)F.O=c1[nH]ccc2nc(N[C@@H]3CCNC3)nc(Nc3cc(Cl)cc(Cl)c3)c12 [GSK2188764]	39%	100%	76%	62%	37%	75%	85%	87%	0%	80%	28%	0%	99.8%	99.9%	97.4%	15%	78%	94%	0%	0%
Cc1cccc(Nc2nc(N[C@H]3CCCC[C@H]3N)ncc2C(N)=O)c1.Cl [GSK986310]	31%	99%	55%	22%	0%	64%	33%	36%	0%	70%	19%	21%	72%	80%	43%	0%	56%	0%	41%	8%
O=C(Nc1n[nH]c2cc(-c3cccs3)ccc12)C1CC1 [SB-731284]	0%	3%	0%	3%	39%	0%	7%	10%	0%	28%	63%	0%	39%	15%	7%	57%	16%	0%	0%	0%
N#CC1(c2cccc(C(=O)Nc3cccc(Oc4ccc5nc(NC(=O)C6CC6)sc5n4)c3)c2)CC1	90.5%	0%	7%	0%	12%	0%	0%	9%	86%	0%	0%	53%	0%	0%	0%	99.7%	0%	19%	0%	5%
CCNc1nccc(-c2c(-c3ccc(F)cc3)ncn2C2CCN(C)CC2)n1	0%	0%	0%	0%	0%	0%	0%	7%	0%	0%	0%	26%	0%	0%	0%	0%	0%	0%	0%	0%
CN(c1ccc(F)c(NC(=O)c2cccc(OC(C)(C)C#N)c2Cl)c1)c1ccc2nc(NC(=O)C3CC3)sc2n1	36%	6%	0%	11%	9%	24%	2%	6%	5%	11%	0%	14%	2%	0%	4%	91.9%	0%	0%	0%	17%
Cn1cc(-c2ccc3c(c2)CCN3C(=O)Cc2cc(F)cc(C(F)(F)F)c2)c2c(N)ncnc21 [GSK2635225]	47%	49%	49%	69%	36%	0%	15%	26%	0%	0%	1%	0%	0%	0%	0%	22%	3%	0%	0%	0%
CC(=O)Nc1cn2nc(Oc3cccc(NC(=O)c4cccc(C(F)(F)F)c4)c3)ccc2n1	97%	0%	0%	0%	0%	8%	0%	29%	61%	0%	0%	33%	0%	0%	0%	99.4%	24%	8%	21%	0%
Cc1ccc(NC(=O)c2ccc(Cl)c(Cl)c2)cc1-c1ccc(C(=O)Nc2ccncc2)cc1 [GSK1398460]	60%	0%	0%	0%	14%	20%	48%	15%	0%	0%	0%	10%	15%	0%	6%	6%	0%	0%	11%	6%
COc1cc(Nc2nccc(N3CCC(NS(=O)(=O)c4ccc(NC(C)=O)cc4)CC3)n2)cc(OC)c1OC [GSK1379825]	40%	100%	27%	15%	0%	12%	25%	1%	51%	75%	84%	76%	21%	11%	97.4%	0%	34%	0%	75%	0%
